Compound activity (PubChem BioAssay)
The sample as a whole holds a higher share of hits than the screen did.
nsP2pro primary – CHIKV nsP2 protease inhibition, primary qHTS; 31,000 tested, 1.1% active; Q8JUX6; FRET peptide cleavage, nsP2pro, fluorescence 1 h; Potency, µM (doses to about 24.9 µM), actives largely listed as inhibitors; AID 1964107; calls by dose curve; further: nearly all actives have a fitted effect of over 60% in size
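Recombinant nsP2pro (150 nM) was preincubated with compound 15 min at room temperature in 10 mM Tris-HCl pH 8.0, 0.01% Tween 20. Peptide 2 FRET substrate (2.5 uM) was then added and fluorescence read after 1 h. Seven-point series, up to 25 uM.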
Each line names hits and unclear results; the compound was inactive in the other large screens.

CC1(C)CN2C(CSC(=NC3CCCCC3)NC3CCCCC3)=CSC2=N1	none
CCOc1ccc(CCNC(=O)c2cc3ccccc3n2Cc2ccccn2)cc1OCC	nsP2pro primary 7.9µM
COc1ccc(CNS(=O)(=O)c2cc3c(cc2C)N(C)CCO3)cc1	none
C=C(C)C(=O)OC1CC(CO)CCC/C(CO)=C/C2OC(=O)C(=C)C21 (stereo unspecified)	none
COc1ccc(C2CCC(=O)N2Cc2ccc(F)cc2)cc1 (stereo unspecified)	none
Cc1cc(C)nc(NC(=S)N2CCN(c3nccc(C(F)(F)F)n3)CC2)c1	none
CC1=CC2OC3[C@H](O)C[C@@](C)([C@]34CO4)[C@@]2(CO)[C@H](O)C1=O (stereo partly specified)	nsP2pro primary 0.31µM
O=C(Nc1cccc(NC(=O)c2ccc(Br)o2)c1)c1ccccc1	none
CC[C@@H]1[C@@H]2CN(C(=O)[C@H](C(C)(C)C)NC(=O)O[C@@H]3C[C@H]3CCCCC(F)(F)c3nc4ccc(OC)cc4nc3O2)[C@@H]1C(=O)N[C@]1(C(=O)NS(=O)(=O)C2(C)CC2)C[C@H]1C(F)F	none
Cc1csc(NC(=O)c2nc3c(o2)CCN(Cc2ccccc2F)CC3)n1	nsP2pro primary 13µM
COc1ccc(-c2c(Cl)ncn2-c2ccc(S(N)(=O)=O)cc2)cc1F	none
C#CCNC(=O)C[C@@H]1c2nc(NC(=O)OCC=C)sc2C[C@@H]2[C@](C)(CO)[C@H](O)CC[C@]21C	none
CN(C)CCc1c[nH]c2ccc(CS(=O)(=O)N3CCCC3)cc12	none
CCOC(=O)NNc1ccc(N(CC)CC(C)O)nn1 (stereo unspecified)	nsP2pro primary 11µM
O=C(NCc1nnc(-c2cc3ccccc3[nH]2)s1)c1ccccc1	none
O=c1c(Nc2ccc(Cl)c(Cl)c2)c(Nc2nnc(-c3ccncc3)s2)c1=O	none
Cc1ccccc1CSc1ncc(Cl)c(C(=O)NCc2ccccc2)n1	none
COc1ccc(-c2cc(=S)ss2)cc1	nsP2pro primary 11µM
Cc1cccc(C(=O)Nc2ccc3oc(-c4cccc5c(Br)cccc45)nc3c2)c1	none
O=C(Nc1nc(-c2ccccc2)cs1)c1ccncc1NS(=O)(=O)c1ccc(N2CCCC2=O)cc1	none
O=c1cc(-c2ccncc2)oc2c(-c3cccc(CO)c3)nccc12	nsP2pro primary 14µM
CC1=C(c2ccc(Cl)cc2)S(=O)(=O)N=C1N1CCC(C(=O)NCCc2ccco2)CC1	nsP2pro primary 11µM
C/C=C/c1cc(OC)c2c(c1)[C@@H](C)[C@@H](c1ccc(O)c(OC)c1)O2	none
Cc1c(Cl)cccc1NC(=O)Cn1c(CCC(=O)O)ccc1-c1cccs1	none
CC(=O)Nc1ccc(S(=O)(=O)Nc2cccc3cccnc23)cc1	none
c1ccc(-n2ccc(-c3nnc4n3CCCCC4)c2)cc1	nsP2pro primary 13µM
COc1cccc(CN2Cc3cc(NC(=O)c4ccc(F)cc4F)ccc3OC(C)C2=O)c1 (stereo unspecified)	none
Cc1ccc2nc(NC(=O)c3cccn(Cc4ccccc4F)c3=O)sc2c1	none
O=C(Nc1cccc(Nc2cc(Nc3cccc(C(F)(F)F)c3)ncn2)c1)C1CC1	none
CCOc1ccccc1CN1C[C@@H](CO)[C@H](C2CCN(C(C)=O)CC2)C1	none
Cc1cc(NS(=O)(=O)c2ccc(NC(=O)Cc3cccc4ccccc34)cc2)no1	none
Cc1cccc(CNc2nc(-c3ccccc3C(F)(F)F)nc3ccccc23)c1	none
CC(C)N1C[C@@H]2OCC(=O)N(Cc3ccccc3)[C@@H]2C1	none
O=C(O)/C=C/CCCCCCCO	none
C=CCN1CCN(C(=O)[C@@H]2Cc3c[nH]c4cccc(c34)[C@H](CC(C)C)N2)CC1	none
CN(C)C/C=C/C(=O)Nc1cccc(C(OCCN2CCCCC2)c2cc3nccc(C(=O)O)c3s2)c1 (stereo unspecified)	none
O=C(c1ccncc1)N1CC(N(Cc2ccncc2)CC2CC2)C1	none
CC(=O)c1ccc(N2CCN(S(=O)(=O)c3ccc4[nH]c(=O)[nH]c4c3)CC2)cc1	none
CCc1n[nH]c(CC2CCN(C(=O)C3CC3)CC2)n1	none
O=C(O)/C(S)=C/c1c[nH]c2ccc(F)cc12	nsP2pro primary 11µM
NCCNc1ccc(NCCN)c2c1C(=O)c1ccncc1C2=O	none
C[C@@H](O)c1ccc(-c2ccc3ncnc(NCc4cccs4)c3c2)o1	none
Cc1nc(-c2ccc(CNC(=O)CN3CCN(c4ncccn4)CC3)cc2)no1	none
O=C(c1ccc[nH]1)c1cc(Cl)ccc1NC(=O)[C@@H]1CCCN1	none
Fc1cc(Nc2nc(-c3ccncc3)nc3ccccc23)ccc1-c1ccc2[nH]ncc2c1	none
CC(=O)N[C@H]1C[C@@H](c2cc(C)c(C)cc2C)O[C@@H](C(C)(C)C)C1	none
CC(=O)Nc1ccc2c(c1)S(=O)(=O)N=C(CC(C)C)N2CC(C)C	none
O=C(c1cn[nH]c1-c1ccc(F)cc1)N1CC2CC(C1)[C@H]1CCCC(=O)N1C2 (stereo partly specified)	none
O=c1ccc(-c2cccs2)c2n1C[C@H]1C[C@@H]2CN(S(=O)(=O)c2ccccc2)C1	nsP2pro primary 16µM
CC(C)(C)OC(=O)N1CCN(c2ccc(NCc3cnc(-c4ccc(C#N)cc4)o3)cc2)CC1	none
COc1ccc(CNc2nc(N3CCCC3CO)ncc2C(=O)NCc2ncccn2)cc1Cl (stereo unspecified)	none
CCN(CCn1cccn1)Cc1ccccc1OCC(O)CN1CCCCC1 (stereo unspecified)	none
COc1ccc(-n2nc(C3CCCN(C(=O)c4ccc(Cl)nc4)C3)[nH]c2=O)cc1 (stereo unspecified)	none
COc1ccc(Br)c(C(=O)Nc2cc3c(cc2N2CCCC2)n(C)c(=O)c(=O)n3C)c1	none
C#CCOc1ccccc1CN1CCN(c2ncc(F)cn2)CC1	none
Cc1cc(OCC(=O)N2CCN(CCc3ccncc3)CC2)ccc1Cl	none
CN1CCN(c2ccc(NC(=O)CN(C)Cc3c(O)ccc4ccccc34)cc2)CC1	nsP2pro primary 13µM
CSc1ncc(Cl)c(C(=O)NCc2ccc(C)cc2)n1	none
CC(=O)OC[C@@]12C(=O)C[C@@H](C)[C@]3(C[C@@H](c4ccoc4)O[C@H]3OC(C)=O)[C@H]1CCC[C@]21CO1	none
COc1ccc(-n2c(-c3ccccc3F)nc3c(cnn3-c3ccc(C)cc3)c2=O)cc1	nsP2pro primary 11µM
O=c1cc(-c2ccncc2)oc2c(-c3ccc(CO)cc3)nccc12	none
CC(=O)O[C@H]1C[C@@H](O)C(C)(C)C2C[C@@H](OC(C)=O)[C@]3(C)C(CC[C@@]4(C)[C@H](c5ccoc5)OC(=O)[C@H]5O[C@]543)[C@]21C (stereo partly specified)	none
O=C(c1nc2c(o1)CCN(Cc1cccc(F)c1)CC2)N1CCOCC1	nsP2pro primary 2.8µM
COCC(=O)N1c2nc(C(C)C)nn2C2(CCCCC2)[C@@H]2CCCC[C@@H]21	nsP2pro primary 11µM
N#Cc1cccc(C(=O)N2CCCOCCNC(=O)CC2)c1	none
Cc1cc(C)nc(NC(=S)N2CCN(c3cccc4[nH]ccc34)CC2)c1	none
CC(=O)NCCC(=O)N1CCC2(CC1)CC(NC(C)=O)c1ccccc12 (stereo unspecified)	none
CCO/N=C(\C(=O)N[C@@H]1C(=O)N2C(C(=O)O)=C(Sc3nc(-c4cc[n+](C)cc4)cs3)CS[C@H]12)c1nsc(NP(=O)(O)O)n1	nsP2pro primary 11µM
Cc1csc(NC(=O)c2ccc(COc3cccc(Cl)c3)o2)n1	none
CC(C=CC1=C(C)CCCC1(C)C)=CC=CC(C)=CC(=O)Oc1c(C)c(C)c2c(c1C)CC[C@@](C)(CCC[C@H](C)CCC[C@H](C)CCCC(C)C)O2	none
Cc1ccc(N2CCC(CNc3nc(-c4ccccc4C(C)C)ncc3F)CC2)cn1	none
Cc1cc(-c2nnc3n2CCCCC3)c(C)n1-c1cccnc1	none
